Measured values as given in PubChem BioAssay (Tox21).
Where “and” joins values, the source holds several entries; their conditions need not be identical. Equal entries are not always repeated. Inconclusive results are not listed. Where a call stands in place of a potency, no number is given. Where a structure was tested more than once in an assay, its records may differ in their call. Calls of active or inactive are those of the source. Calls follow the shape of the dose curve; as a rule, active = well fitted curve in the direction sought with a large enough effect in the repeat runs; inconclusive = weak or mixed curves; inactive = no such curve, though single readings can be large; an effect the other way counts as inactive or inconclusive.

Experiments:
[1] = Caspase-3/7 induction in HepG2 cells by small molecules, qHTS assay (AID 1346978); also: nearly all actives have a fitted effect of over 15% in size; also: potency is read from the fitted curve at half-maximal effect
How it was run: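 Wild-type HepG2 cells, 2,000/well, settled 5 hr at 37 C and 5% CO2, then compound-treated for 17 hr; caspase-3/7 activity read by luminescent Caspase-Glo 3/7 after 30 min at room temperature.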

[2] = Caspase-3/7 induction in CHO-K1 cells by small molecules, qHTS cell viability counter screen (AID 1346979); also: nearly all actives have a fitted effect of over 35% in size; also: potency is read from the fitted curve at half-maximal effect
How it was run: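 Cytotoxicity counter screen run in parallel with the caspase-3/7 assay: CHO-K1 cells, 16hr compound treatment at 37C, then CellTiter-Fluor for 1hr before fluorescence reading.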

[3] = Caspase-3/7 induction in CHO-K1 cells by small molecules, qHTS assay (AID 1346980); also: nearly all actives have a fitted effect of over 15% in size
How it was run: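 Wild-type CHO-K1 cells exposed to compounds for 17hr at 37 C, 5% CO2. Caspase-3/7 activity then measured by Caspase-Glo 3/7 luminescence after 30min at room temperature.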

[4] = Caspase-3/7 induction in HepG2 cells by small molecules, qHTS cell viability counter screen (AID 1346981); also: nearly all actives have a fitted effect of over 30% in size; also: potency is read from the fitted curve at half-maximal effect
How it was run: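 Treatment of HepG2 cells with DMSO-delivered compounds ran 16 hr at 37 C following a 5-hr pre-incubation of 2,000 cells/well. CellTiter-Fluor fluorescence, read after 1 hr, served as the viability measure in a qHTS format.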

[5] = biological target: Voltage-gated inwardly rectifying potassium channel KCNH2 (Homo sapiens) (UniProt Q12809); assay: Human Ether-a-go-go-Related Gene (hERG) channel small molecule antagonists: fluorescence cell-based qHTS assay (AID 1671200); also: nearly all actives have a fitted effect of over 50% in size; also: potency is read from the fitted curve at half-maximal effect
How it was run: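 Fluorescence at 540 nm emission (480 nm excitation) was recorded kinetically for 2 min at 1-second intervals once the thallium-containing stimulus reached cells previously loaded with FluxOR II dye.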

[6] = biological target: Nuclear receptor subfamily 1 group I member 2 (Rattus norvegicus) (UniProt Q9R1A7); assay: Rat pregnane X receptor (rPXR) activation by small molecules, qHTS assay (AID 1346983); settings: rPXR luciferase reporter cells, One-Glo luminescence, 24 h; stronger effect = higher value; also: nearly all actives have a fitted effect of over 20% in size
How it was run: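 Cell-based rPXR activation assay: rPXR cells, 2,000 per well, rested 5hr at 37 C, then exposed to compounds in DMSO for 24 hr at 37 C. Luciferase activity read by One-Glo luminescence after 30 min at room temperature.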

[7] = biological target: Cytochrome P450 2D6 (Homo sapiens) (UniProt P10635); assay: Cytochrome P450 Family 2 Subfamily D Member 6 (CYP2D6) small molecule antagonists: luciferase reporter qHTS assay (AID 1671196); also: nearly all actives have a fitted effect of over 50% in size; also: potency is read from the fitted curve at half-maximal effect
How it was run: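 Chemicals tested for interference with CYP2D6 activity; proluciferin substrate, NADPH regeneration, 1 h at room temperature, luminescent detection.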

[8] = biological target: Cytochrome P450 2C19 (Homo sapiens) (UniProt P33261); assay: Cytochrome P450 Family 2 Subfamily C Member 19 (CYP2C19) small molecule antagonists: luciferase reporter qHTS assay (AID 1671197); also: nearly all actives have a fitted effect of over 65% in size; also: potency is read from the fitted curve at half-maximal effect
How it was run: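 Quantitative high-throughput screen of the Tox21 library using CYP2C19 with proluciferin substrate. Reaction: NADPH regeneration, 37C, 1 h, after 10 min compound preincubation at room temperature. Readout: luminescence.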

[9] = biological target: Cytochrome P450 2C9 (Homo sapiens) (UniProt P11712); assay: Cytochrome P450 Family 2 Subfamily C Member 9 (CYP2C9) small molecule antagonists: luciferase reporter qHTS assay (AID 1671198); also: nearly all actives have a fitted effect of over 50% in size; also: potency is read from the fitted curve at half-maximal effect
How it was run: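 P450-Glo proluciferin substrate with CYP2C9 enzyme; 10 min RT preincubation, then NADPH regeneration 1 h at 37C; luciferin detection reagent 20 min RT, luminescence in relative luminescence units.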

[10] = biological target: Cytochrome P450 1A2 (Homo sapiens) (UniProt P05177); assay: Cytochrome P450 Family 1 Subfamily A Member 2 (CYP1A2) small molecule antagonists: luciferase reporter qHTS assay (AID 1671199); also: nearly all actives have a fitted effect of over 50% in size; also: potency is read from the fitted curve at half-maximal effect
How it was run: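 Read-out is luminescence from luciferin detection reagent (20 min) proportional to CYP1A2 activity; compounds in DMSO preincubated 10 min with enzyme and proluciferin substrate, then NADPH regeneration solution, 1 h, room temperature.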

[11] = biological target: Nuclear receptor subfamily 1 group I member 2 (Homo sapiens) (UniProt O75469); assay: Human pregnane X receptor (PXR) small molecule agonists, qHTS assay (AID 1346982); also: nearly all actives have a fitted effect of over 35% in size; also: potency is read from the fitted curve at half-maximal effect
How it was run: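 Stable HepG2 line reporting PXR-mediated CYP3A4 expression via luciferase. Treatment: 24 hr with compounds in DMSO at 37 C. Detection: ONE-Glo luminescence.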

[12] = biological target: Cytochrome P450 3A4 (Homo sapiens) (UniProt P08684); assay: Cytochrome P450 Family 3 Subfamily A Member 4 (CYP3A4) small molecule antagonists: luciferase reporter qHTS assay (AID 1671201); also: nearly all actives have a fitted effect of over 50% in size; also: potency is read from the fitted curve at half-maximal effect
How it was run: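 qHTS, 1536-well. CYP3A4 + proluciferin substrate, cpd 10 min RT → NADPH regen 1 h RT → detection reagent 20 min → luminescence (RLU). Ketoconazole positive control.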

[13] = biological target: Nuclear receptor subfamily 1 group I member 2 (Homo sapiens) (UniProt O75469); assay: Human pregnane X receptor (PXR) activation by small molecules, qHTS assay (AID 1346985); also: nearly all actives have a fitted effect of over 40% in size
How it was run: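 DPX-2 cells (HepG2 co-transfected with a PXR response element and a CYP3A4-promoter luciferase construct) were seeded at 2,000 per well, rested 5 hr at 37C, then exposed to DMSO-dissolved compounds for 24 hr. Activation was read as luciferase luminescence.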

Chain of Cytochrome P450 3A4 (Homo sapiens) (P08684 whole entry, looked up): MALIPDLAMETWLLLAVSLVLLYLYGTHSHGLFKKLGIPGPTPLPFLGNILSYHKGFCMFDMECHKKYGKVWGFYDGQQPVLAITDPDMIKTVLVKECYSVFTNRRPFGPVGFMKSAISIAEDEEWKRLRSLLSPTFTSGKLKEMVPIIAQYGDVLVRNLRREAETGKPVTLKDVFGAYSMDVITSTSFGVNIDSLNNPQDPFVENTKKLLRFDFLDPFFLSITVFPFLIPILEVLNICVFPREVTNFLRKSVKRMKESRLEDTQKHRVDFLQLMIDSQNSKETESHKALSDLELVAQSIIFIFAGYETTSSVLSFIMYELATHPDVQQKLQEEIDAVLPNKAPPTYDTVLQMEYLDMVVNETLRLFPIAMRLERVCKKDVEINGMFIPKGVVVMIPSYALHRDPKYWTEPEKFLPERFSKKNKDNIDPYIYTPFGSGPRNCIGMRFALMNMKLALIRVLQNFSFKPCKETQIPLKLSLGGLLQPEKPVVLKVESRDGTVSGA
Chain of Nuclear receptor subfamily 1 group I member 2 (Rattus norvegicus) (Q9R1A7 whole entry, looked up): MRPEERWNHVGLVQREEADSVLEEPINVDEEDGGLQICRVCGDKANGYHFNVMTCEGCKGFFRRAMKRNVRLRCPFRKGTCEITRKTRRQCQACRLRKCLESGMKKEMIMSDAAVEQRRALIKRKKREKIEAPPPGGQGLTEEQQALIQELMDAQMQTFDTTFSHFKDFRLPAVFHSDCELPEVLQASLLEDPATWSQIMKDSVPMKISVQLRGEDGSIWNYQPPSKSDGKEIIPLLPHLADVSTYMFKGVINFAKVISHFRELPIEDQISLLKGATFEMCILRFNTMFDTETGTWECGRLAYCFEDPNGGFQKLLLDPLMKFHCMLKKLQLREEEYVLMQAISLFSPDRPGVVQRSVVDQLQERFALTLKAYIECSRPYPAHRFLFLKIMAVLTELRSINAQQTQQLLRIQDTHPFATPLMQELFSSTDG
Chain of Voltage-gated inwardly rectifying potassium channel KCNH2 (Homo sapiens) (Q12809 whole entry, looked up): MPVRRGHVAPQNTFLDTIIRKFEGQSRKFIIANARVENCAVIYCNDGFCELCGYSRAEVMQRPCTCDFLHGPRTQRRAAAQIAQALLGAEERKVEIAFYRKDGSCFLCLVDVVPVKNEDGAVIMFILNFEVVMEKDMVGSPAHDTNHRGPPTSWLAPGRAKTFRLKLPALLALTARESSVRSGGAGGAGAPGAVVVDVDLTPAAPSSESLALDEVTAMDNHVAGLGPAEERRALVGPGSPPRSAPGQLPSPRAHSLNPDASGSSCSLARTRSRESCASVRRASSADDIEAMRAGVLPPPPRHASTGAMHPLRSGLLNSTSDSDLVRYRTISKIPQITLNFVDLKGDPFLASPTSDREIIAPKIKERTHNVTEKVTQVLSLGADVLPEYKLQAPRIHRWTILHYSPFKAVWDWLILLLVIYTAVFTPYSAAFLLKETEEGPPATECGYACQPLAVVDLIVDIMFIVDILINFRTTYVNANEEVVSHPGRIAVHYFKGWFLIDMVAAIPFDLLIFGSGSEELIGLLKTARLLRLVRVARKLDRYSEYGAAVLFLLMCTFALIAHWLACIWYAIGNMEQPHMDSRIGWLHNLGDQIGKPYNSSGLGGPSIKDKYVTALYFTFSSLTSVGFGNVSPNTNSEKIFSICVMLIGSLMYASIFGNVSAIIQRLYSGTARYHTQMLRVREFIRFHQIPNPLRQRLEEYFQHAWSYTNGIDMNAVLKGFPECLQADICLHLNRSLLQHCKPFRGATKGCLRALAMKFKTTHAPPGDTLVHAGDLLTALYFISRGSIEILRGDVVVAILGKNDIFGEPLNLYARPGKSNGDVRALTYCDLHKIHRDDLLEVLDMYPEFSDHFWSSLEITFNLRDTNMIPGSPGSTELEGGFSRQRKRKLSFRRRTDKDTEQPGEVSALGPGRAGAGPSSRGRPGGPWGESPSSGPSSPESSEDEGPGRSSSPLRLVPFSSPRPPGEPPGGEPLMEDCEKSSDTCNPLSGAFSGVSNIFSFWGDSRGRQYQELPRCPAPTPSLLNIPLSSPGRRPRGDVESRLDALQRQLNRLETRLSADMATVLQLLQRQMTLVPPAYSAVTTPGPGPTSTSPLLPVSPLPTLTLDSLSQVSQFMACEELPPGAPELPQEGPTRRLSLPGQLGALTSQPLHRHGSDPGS
Chain of Cytochrome P450 1A2 (Homo sapiens) (P05177 whole entry, looked up): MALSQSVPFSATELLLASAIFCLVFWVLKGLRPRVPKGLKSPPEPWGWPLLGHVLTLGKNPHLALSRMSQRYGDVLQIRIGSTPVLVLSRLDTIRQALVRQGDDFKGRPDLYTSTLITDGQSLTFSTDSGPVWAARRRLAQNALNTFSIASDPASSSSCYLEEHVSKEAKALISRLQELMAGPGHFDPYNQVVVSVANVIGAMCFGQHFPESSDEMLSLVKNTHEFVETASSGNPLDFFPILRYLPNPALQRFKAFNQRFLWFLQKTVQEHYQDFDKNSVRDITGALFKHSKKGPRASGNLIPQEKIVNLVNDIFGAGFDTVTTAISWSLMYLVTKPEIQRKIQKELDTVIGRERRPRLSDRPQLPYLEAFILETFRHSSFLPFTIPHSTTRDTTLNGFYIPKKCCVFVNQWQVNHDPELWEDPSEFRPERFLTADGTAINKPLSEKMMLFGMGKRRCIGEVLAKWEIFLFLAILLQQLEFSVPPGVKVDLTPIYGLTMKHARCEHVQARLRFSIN
Chain of Cytochrome P450 2C19 (Homo sapiens) (P33261 whole entry, looked up): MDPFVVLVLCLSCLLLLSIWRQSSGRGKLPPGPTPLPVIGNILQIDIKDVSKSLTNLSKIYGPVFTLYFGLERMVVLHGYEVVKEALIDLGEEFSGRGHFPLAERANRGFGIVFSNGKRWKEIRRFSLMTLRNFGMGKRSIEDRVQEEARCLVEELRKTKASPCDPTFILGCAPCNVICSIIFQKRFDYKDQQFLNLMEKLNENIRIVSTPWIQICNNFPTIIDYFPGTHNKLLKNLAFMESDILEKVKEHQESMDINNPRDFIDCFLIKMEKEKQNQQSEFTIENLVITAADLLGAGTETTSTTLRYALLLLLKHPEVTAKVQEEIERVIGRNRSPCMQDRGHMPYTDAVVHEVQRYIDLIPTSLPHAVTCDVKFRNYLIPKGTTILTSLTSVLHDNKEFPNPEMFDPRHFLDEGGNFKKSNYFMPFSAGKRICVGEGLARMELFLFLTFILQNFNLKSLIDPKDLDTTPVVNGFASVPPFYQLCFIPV
Chain of Cytochrome P450 2C9 (Homo sapiens) (P11712 whole entry, looked up): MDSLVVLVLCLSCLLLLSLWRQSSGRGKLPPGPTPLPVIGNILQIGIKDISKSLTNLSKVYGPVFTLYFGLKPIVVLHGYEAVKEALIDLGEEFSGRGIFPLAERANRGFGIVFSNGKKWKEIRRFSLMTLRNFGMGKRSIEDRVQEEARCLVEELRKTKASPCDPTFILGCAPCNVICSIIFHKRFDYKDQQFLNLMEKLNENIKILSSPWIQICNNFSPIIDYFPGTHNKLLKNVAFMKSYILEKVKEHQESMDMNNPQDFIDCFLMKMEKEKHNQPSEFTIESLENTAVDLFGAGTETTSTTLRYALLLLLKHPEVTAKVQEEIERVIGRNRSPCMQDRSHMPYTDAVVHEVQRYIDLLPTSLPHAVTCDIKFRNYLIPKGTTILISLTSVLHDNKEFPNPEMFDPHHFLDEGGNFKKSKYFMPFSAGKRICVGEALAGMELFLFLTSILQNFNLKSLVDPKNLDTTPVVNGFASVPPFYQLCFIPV
Chain of Cytochrome P450 2D6 (Homo sapiens) (P10635 whole entry, looked up): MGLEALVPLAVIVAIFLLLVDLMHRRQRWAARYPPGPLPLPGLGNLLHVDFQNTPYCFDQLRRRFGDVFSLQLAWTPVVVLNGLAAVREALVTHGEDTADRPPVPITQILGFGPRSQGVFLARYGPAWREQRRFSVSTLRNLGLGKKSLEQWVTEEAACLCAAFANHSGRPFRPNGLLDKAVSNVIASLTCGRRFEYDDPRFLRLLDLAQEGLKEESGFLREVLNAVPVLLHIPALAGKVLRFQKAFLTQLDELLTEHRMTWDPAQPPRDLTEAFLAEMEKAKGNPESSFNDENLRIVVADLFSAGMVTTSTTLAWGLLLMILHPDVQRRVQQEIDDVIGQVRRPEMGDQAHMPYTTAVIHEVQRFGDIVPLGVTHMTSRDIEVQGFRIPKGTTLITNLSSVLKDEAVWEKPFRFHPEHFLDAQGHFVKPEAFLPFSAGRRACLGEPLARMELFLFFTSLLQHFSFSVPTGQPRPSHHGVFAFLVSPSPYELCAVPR
Chain of Nuclear receptor subfamily 1 group I member 2 (Homo sapiens) (O75469 whole entry, looked up): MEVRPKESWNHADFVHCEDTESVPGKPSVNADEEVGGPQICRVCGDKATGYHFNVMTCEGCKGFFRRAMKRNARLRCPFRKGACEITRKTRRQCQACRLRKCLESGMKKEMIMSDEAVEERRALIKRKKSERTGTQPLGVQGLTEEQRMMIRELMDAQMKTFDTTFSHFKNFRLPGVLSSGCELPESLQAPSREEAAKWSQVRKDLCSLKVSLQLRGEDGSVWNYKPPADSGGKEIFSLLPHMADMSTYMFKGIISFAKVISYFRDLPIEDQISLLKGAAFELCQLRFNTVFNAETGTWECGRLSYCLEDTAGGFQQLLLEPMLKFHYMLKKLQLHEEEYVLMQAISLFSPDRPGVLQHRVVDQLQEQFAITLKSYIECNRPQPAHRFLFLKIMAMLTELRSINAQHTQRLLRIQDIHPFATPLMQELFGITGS

Row | Compound | Potency [1] | Potency [2] | Potency [3] | Potency [4] | Potency [5] | max activation [6] | Potency [7] | Potency [8] | Potency [9] | Potency [10] | Potency [11] | Potency [12] | Potency [13]
1 | c1ccc2c(c1)CCCC2C1=NCCN1 (configuration not stated) | inactive | inactive | inactive | inactive | inactive |  |  |  |  |  |  |  | 
2 | Cc1ccc(-c2cc(C(F)(F)F)nn2-c2ccc(S(N)(=O)=O)cc2)cc1 | 54.3 µM (active) | 48.4 µM (active) and 61.1 µM (active) | inactive | 60.9 µM (active) and 61.1 µM (active) and inactive |  | 0.916% (inactive) | 998 nM (active) and 35.6 µM (active) and 15.5 µM (active) | 28.1 µM (active) and 50.2 µM (active) | 12.6 µM (active) and 11.2 µM (active) and 8.71 µM (active) | inactive |  |  | 
3 | C=CC(=O)OCCCCCCCC | inactive | inactive | inactive | inactive | inactive |  | inactive | inactive | inactive |  | inactive | inactive | 
4 | CC(C)C(=O)c1c(C(C)C)nn2ccccc12 | inactive | inactive | inactive |  | inactive |  | inactive | inactive | inactive | 2.57 µM (active) |  | inactive | 
5 | Nc1ccc2cc3ccccc3cc2c1 | inactive | inactive | inactive | inactive | inactive |  |  | 72.3 µM (active) and 35.6 µM (active) | 32.3 µM (active) and 31.7 µM (active) | 4.06 µM (active) and 2.24 µM (active) | 27.8 µM (active) and 21.7 µM (active) | 9.1 µM (active) and 12.6 µM (active) | 
6 | O=C(O[C@@H]1Cc2c(O)cc(O)cc2O[C@@H]1c1cc(O)c(O)c(O)c1)c1cc(O)c(O)c(O)c1 | inactive | 30.7 µM (active) and 52.5 µM (active) | inactive | 54.6 µM (active) and 29.5 µM (active) | inactive |  |  | 50.4 µM (active) and inactive | 40 µM (active) and 27.2 µM (active) | inactive | inactive | 35.7 µM (active) and 48.5 µM (active) | 
7 | CCN1CCCC1CNC(=O)c1cc(S(=O)(=O)CC)c(N)cc1OC (configuration not stated) | inactive | inactive | inactive | inactive |  |  | 9.77 µM (active) | inactive | inactive | inactive |  | inactive | 
8 | CCCCCCCCCCCC[N+](C)(C)C | inactive | 68.4 µM (active) | inactive | inactive | 21.9 µM (active) |  | 3.55 µM (active) and 3.56 µM (active) and 2.24 µM (active) | inactive and 79.6 µM (active) | inactive | inactive | 24.3 µM (active) and 61.1 µM (active) | inactive | 
9 | Cc1cc(OCCOCC[N+](C)(C)Cc2ccccc2)ccc1C(C)(C)CC(C)(C)C |  | 43 µM (active) | inactive | 54.2 µM (active) | 688 nM (active) and 756 nM (active) |  | 17.7 µM (active) and 13.8 µM (active) | 39.7 µM (active) | 62.9 µM (active) | inactive | inactive | inactive | 
10 | CCC(CO)(CO)COCC(CC)(CO)CO | inactive | inactive | inactive | inactive | inactive |  | inactive | inactive |  | inactive | inactive | inactive | 
11 | O=S(=O)(O)c1ccc2nc(-c3ccccc3)[nH]c2c1 | inactive | inactive | inactive | inactive | inactive | -3.42% (inactive) | 21.4 µM (active) and 13.8 µM (active) | 17 µM (active) and 9.77 µM (active) | 33.9 µM (active) and 19.5 µM (active) | 26.9 µM (active) and 19.5 µM (active) |  |  | inactive
12 | O=C1NCC2(CCN(CCc3ccccc3)CC2)O1 | inactive | inactive | inactive | inactive | inactive | -2.2% (inactive) | 13.8 µM (active) | inactive | inactive | inactive |  | inactive | inactive
13 | OCCN1CCNCC1 | inactive | inactive | inactive | inactive | inactive |  | inactive | inactive | inactive | inactive | inactive | inactive | 
14 | Nc1cc(S(=O)(=O)O)cc2cc(S(=O)(=O)O)cc(O)c12 | inactive | 43.1 µM (active) and 61.1 µM (active) | inactive | 54.5 µM (active) | inactive |  | 35.6 µM (active) | 19.9 µM (active) and 22.4 µM (active) | 39.9 µM (active) | inactive and 39.9 µM (active) |  | inactive | 
15 | Oc1c(Cl)cc(Cl)c(Cl)c1Cc1c(O)c(Cl)cc(Cl)c1Cl | inactive | 6.09 µM (active) and 15.4 µM (active) and 8.41 µM (active) | inactive |  | inactive | -22.6% (inactive) | inactive | 70.8 µM (active) and 79.6 µM (active) and inactive | 2 µM (active) and 3.56 µM (active) and 1.74 µM (active) | inactive |  | inactive | 
